Shown is part of a subset that was picked to be rich in hits.
TDP1 cell CPT: qHTS for Inhibitors of human tyrosyl-DNA phosphodiesterase 1 (TDP1): qHTS in cells in presence of CPT. chicken DT40 Tdp1-/-;hTDP1 cells + 20 nM CPT, ATP luminescence, 48 h. Potency, µM (titrated, usually from 46.2 µM), for the others: at the top dose activity change, negative = growth inhibition, actives largely listed as inhibitors. actives 12% (n = 420,000); also: potency is read from the fitted curve at half-maximal effect; nearly all actives have a fitted effect of over 55% in size
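Chicken DT40 Tdp1-/- cells complemented with human TDP1, 400 cells/well, exposed to compounds plus 20 nM camptothecin for at least 48 h at 37 C; viability read as ATP content by CellTiter-Glo luminescence.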
12-LOX inh: Primary qHTS assay for inhibitors of human arachidonate 12S-lipoxygenase (ALOX12): Round 2; Polyunsaturated fatty acid lipoxygenase ALOX12 (Homo sapiens), P18054; purified 12hLO, xylenol orange hydroperoxide absorbance; Potency, µM (doses to about 108 µM), for inactives: top-dose activity change, negative = inhibition, hits mostly inhibitors; actives 1.1% (n = 580,000); also: potency is read from the fitted curve at half-maximal effect
Target sequence (P18054 whole entry, looked up): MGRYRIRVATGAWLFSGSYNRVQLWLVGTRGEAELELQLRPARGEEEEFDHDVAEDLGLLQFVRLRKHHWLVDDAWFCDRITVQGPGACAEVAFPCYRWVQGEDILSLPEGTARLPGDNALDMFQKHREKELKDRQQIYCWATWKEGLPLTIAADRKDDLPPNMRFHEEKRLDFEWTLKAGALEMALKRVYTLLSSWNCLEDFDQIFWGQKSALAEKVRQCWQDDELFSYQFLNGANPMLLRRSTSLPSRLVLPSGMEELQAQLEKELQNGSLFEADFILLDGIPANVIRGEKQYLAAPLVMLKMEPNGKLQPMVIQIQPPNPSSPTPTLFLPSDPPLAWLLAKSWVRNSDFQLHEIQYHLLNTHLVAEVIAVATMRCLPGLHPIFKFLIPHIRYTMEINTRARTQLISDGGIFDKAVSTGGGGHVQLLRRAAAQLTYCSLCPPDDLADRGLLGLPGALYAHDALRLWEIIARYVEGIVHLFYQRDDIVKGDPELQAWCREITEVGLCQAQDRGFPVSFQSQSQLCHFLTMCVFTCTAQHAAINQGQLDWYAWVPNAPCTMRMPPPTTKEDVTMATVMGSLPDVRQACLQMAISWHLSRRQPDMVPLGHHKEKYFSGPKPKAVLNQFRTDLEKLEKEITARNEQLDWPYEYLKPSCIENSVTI
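Hydroperoxide product was detected by ferrous iron/xylenol orange as the 573 to 405 nm absorbance ratio. Arachidonic acid at 40 uM (final) was turned over for 30 min at room temperature by 150 nM human 12hLO, pH 7.0 Hepes buffer, after 15 min compound preincubation.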
HT1080-NT tox: qHTS for induction of synthetic lethality in tumor cells producing 2HG: qHTS for the HT-1080-NT fibrosarcoma cell line; Potency, µM (series often up to 46.1 µM), inactives show top-dose activity, negative = less viability, actives largely listed as cytotoxic; actives 1.6% (n = 360,000); HT-1080-NT fibrosarcoma viability, CellTiter-Glo ATP luminescence, 48 h;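 also: NT is the 2HG producing partner of a matched IDH1 knockdown line; potency is read from the fitted curve at half-maximal effect; 0% = DMSO-treated cells and -100% = media-only wells without cells; nearly all actives have a fitted effect of over 55% in size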
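Toxicity toward the 2HG-producing NT line was scored as %Activity, normalised to DMSO and no-cell wells, from CellTiter-Glo luminescence after 48 hours' treatment.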
TDP1 cell noCPT: qHTS for Inhibitors of human tyrosyl-DNA phosphodiesterase 1 (TDP1): qHTS in cells in absence of CPT; DT40 Tdp1-/- hTDP1 cells, no CPT, ATP luminescence, 48 h; actives 15% (n = 420,000); Potency, µM (doses to about 46.2 µM), for the others: at the highest dose activity change, negative = growth inhibition, hits mostly inhibitors; also: potency is read from the fitted curve at half-maximal effect; nearly all actives have a fitted effect of over 55% in size
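Growth kinetics read by CellTiter-Glo luminescence after ≥48 hr at 37 °C. Cells: DT40 Tdp1-/- stably carrying human TDP1, 400 per well, compound exposure in the absence of CPT (DMSO vehicle).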
IL-1B inflam inh: qHTS for Inhibitors of Inflammasome Signaling: IL-1-beta AlphaLISA Primary Screen; THP-1 LPS/ATP IL-1B secretion, AlphaLISA, 16 h; hits give low values; activity change, % at 57.5 µM; AID 743279, 2014; actives 4.7% (n = 360,000); in the data active = activity change below about -50%; inconclusive = mostly about -30% to -49%
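THP-1 cells pretreated 1 hr with compounds (up to 57.5 uM final), then stimulated with LPS (250 ng/mL final) plus ATP (1.25 mM final); secreted IL-1B measured by AlphaLISA after 16 hr, decreased signal indicating inhibition.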
HT1080 IDH1KD tx: qHTS for induction of synthetic lethality in tumor cells producing 2HG: qHTS for the HT-1080-IDH1KD cell line; Potency, µM (top dose mostly 46.1 µM), for inactives: top-dose activity, negative = toxicity, usual class: cytotoxic; actives 2% (n = 360,000); HT-1080 IDH1 knockdown viability, ATP luminescence, 48 h;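 also: potency is read from the fitted curve at half-maximal effect; 0% = DMSO wells and -100% = cell-free medium wells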
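Using the IDH1-knockdown HT-1080 line run in the same batch and compound series as the NT line, viability after 48 h at 37 °C was determined by CellTiter-Glo luminescence and expressed as % activity.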
Starred values were filed as active, the others as inactive; i = inactive; ? = inconclusive; nt = no result given; [ ] = another dose, or the depositor's remark. Unless noted, calls follow the shape of the dose curve; as a rule, active = well fitted curve in the direction sought with a large enough effect; inconclusive = small, poorly fitted or top-dose-only effect, or another doubt; inactive = no such curve, though single readings can be large; an effect the other way counts as inactive or inconclusive. Unless noted, % is scaled to controls: 0 for no effect and ±100 for the full control effect.

SMILES | TDP1 cell CPT | 12-LOX inh | HT1080-NT tox | TDP1 cell noCPT | IL-1B inflam inh | HT1080 IDH1KD tx
Cn1ncc(N2CCCC(CC(=O)Nc3ccc(Cl)cc3)C2)cc1=O (configuration not stated) | nt | 3.7% | nt | nt | nt | nt
CC(=O)Oc1c(C)c(=O)n(C)c2ccccc12 | -14.5% | 0.5% | 12.9% | -1.6% | -89.1* | -19.7%
COC(=O)c1c(NC(=O)c2ccoc2C)sc(C)c1C | -10.2% | i | 4.2% | -4.0% | 17.9 | 3.8%
Oc1c(C(c2ccc(Cl)cc2)N2CCCC2)cc(Cl)c2cccnc12 (configuration not stated) | 4.11µM* | ? | ? | 5.17µM* | 103.7 | ?
COc1ccc(CN2CCC(n3cc(C(=O)N4CCCC4)nn3)CC2)c(OC)c1C | 0.4% | 9.1% | nt | -18.7% | nt | nt
Cc1nc(C(F)(F)F)ccc1C(=O)N1CCC1(C)C(=O)NS(=O)(=O)c1cccc(Cl)c1 (configuration not stated) | -10.8% | ? | 15.5% | -2.2% | 13.2 | ?
CC1(C(=O)Nc2ccc3c(c2)OCCO3)CN(S(C)(=O)=O)CC(=O)N1Cc1cccs1 (configuration not stated) | 13.9% | -1.3% | ? | 1.9% | -19.4 | 1.3%
O=C(CCNC(=O)c1ccccc1Cl)Nc1nc(-c2ccccc2Cl)cs1 | ? | ? | -25.2% | 18.4µM* | -24.3 | -29.7%
CCN(Cc1ccccc1)Cc1c(O)ccc2c(=O)c(-c3ccc(Cl)cc3)coc12 | ? | ? | nt | 20.6µM* | nt | nt
O=C(Nc1ccc(Cl)c(Cl)c1)Nc1ccc(N2CCCC2)c(S(=O)(=O)Nc2ccccc2Cl)c1 | 3.26µM* | -6.3% | ? | 4.11µM* | -52.4* | 13µM*
CCCCN(Cc1ccccc1)c1ccc(NS(=O)(=O)c2ccc(C(C)=O)cc2)cc1C(=O)O | nt | 4.47µM* | nt | nt | nt | nt
OC(c1cccc(OCc2ccccc2)c1)c1nnc(-c2ccccc2)o1 (configuration not stated) | 18.4µM* | 0.0% | -19.9% | 18.4µM* | ? | ?
O=C(COc1ccc2ccc(=O)oc2c1)NC(=O)NC1CCCC1 | nt | -26.2% | nt | nt | nt | nt
COc1ccc(C(=O)NN(C)c2nc(C(F)(F)F)nc3ccccc23)cc1 | 0.184µM* | -19.5% | ? | 0.206µM* | 93.9 | 0.0065µM*
CCc1ccccc1S(=O)(=O)N1C[C@H](F)C[C@@H]1C(=O)N1CCOCC1 | nt | 35.4% | nt | nt | nt | nt
CCc1ccc(C(=O)Cn2ccsc2=N)cc1 | -12.9% | ? | -13.4% | -14.6% | 7.8 | -3.9%
O=S(=O)(Nc1cccc(-c2ccc(N3CCCCC3)nn2)c1)c1ccc(F)cc1F | ? | 0.0% | nt | 25.9µM* | nt | nt
COCCc1ccc(OC2(C)CCN(Cc3cccc(OCOC)c3)C2)cc1 (configuration not stated) | ? | -26.2% | 16.1% | ? | -24.9 | 0.5%
C=CCNC(=O)CC12CC3CC(CC(C3)C1)C2 | nt | 6.4% | nt | nt | nt | nt
Cc1ccc(-c2nc3c4ccccc4ccn3c2Cc2ccccc2)cc1 | ? | -3.5% | -4.5% | ? | 59.3 | -12.6%
COCCNC(=O)/C(C#N)=C/C=C/c1ccccc1[N+](=O)[O-] | 10.3µM* | -6.0% | ? | 7.31µM* | -107.0* | ?
CN(c1ccc(Cl)cc1)S(=O)(=O)c1nnc(NC(=O)C2CCCCC2)s1 | -11.3% | -4.9% | nt | -20.7% | nt | nt
COc1ccc(Cn2c(C(=O)O)c(CNCc3ccc(SC)cc3)c3ccc(OC)cc32)cc1 | 5.17µM* | 0.0% | nt | 5.8µM* | nt | nt
CC1CCC(NC(=O)c2ccc3c(c2)S(=O)(=O)c2ccccc2C3=O)CC1 (configuration not stated) | ? | 6.1% | -1.4% | 14.6µM* | -3.9 | -1.2%
N#Cc1ccc(CN2CCC3OCCN(Cc4ccccc4F)C(=O)C3C2)cc1 (configuration not stated) | nt | 0.5%[176 µM] | nt | nt | nt | nt
SMILES | TDP1 cell CPT | 12-LOX inh | HT1080-NT tox | TDP1 cell noCPT | IL-1B inflam inh | HT1080 IDH1KD tx
Cc1ccc(NC(=O)c2ccc(=O)[nH]n2)cc1S(=O)(=O)Nc1ccc(SC(F)F)cc1 | 14.6µM* | 35.0% | -23.8% | 18.4µM* | 7.0 | -24.8%
Cc1cc(C)c([S+](=O)([O-])c2nnn3c2nc(N2CCOCC2)c2ccccc23)c(C)c1 | nt | 4.7%[6.33 µM] | nt | nt | nt | nt
COc1ccccc1NC(=O)Cn1c(=O)c(-c2noc(C)n2)c2n(c1=O)CCCCC2 | nt | 2.9% | nt | nt | nt | nt
Cc1ccc2c(c1)nc1n2[C@@H](CNC(C)C)COC1 | nt | 13.1%[176 µM] | nt | nt | nt | nt
Cc1cc(C(=O)Nc2ccc3c(c2)CCC3)ccc1[N+](=O)[O-] | 4.2% | 1.0% | -4.3% | ? | -69.1* | 5.5%
O=S(Cc1ccc(Cl)cc1)c1ccccc1 (configuration not stated) | -0.6% | -0.8% | 13.2% | -18.3% | -8.4 | 6.3%
CCc1nc2ccc(C(=O)Nc3cccc(OCC(=O)N(C)C)c3)cn2c1N(CCN(C)C)CC1CC1 | 0.4% | 13.0% | 7.6% | -0.3% | -16.0 | 8.7%
Cc1ccnc(NC(=O)c2cccc(NC(=O)c3ccc(Cl)cc3)c2)c1 | ? | 44.0% | 2.8% | 20.6µM* | -8.3 | 6.4%
Nc1ccccc1Nc1nc2ccccc2[nH]1 | ? | -15.4% | -29.7% | 25.9µM* | -15.0 | -28.3%
